# Assay results published in the supplement of paper PMC12819154, “High-throughput peptide-centric local stability assay extends protein–ligand identification to membrane proteins, tissues and bacteria” (Nature Structural & Molecular Biology, 2025).
# Tests used:
# [1] = molecular target: UniProt O54950; assay: log2 fold change of pooled soluble protein (PISA), ligand vs vehicle (log2 ratio); higher = more thermally stabilized; settings: ligand concentration: 20 uM; assay format: PISA pool 52.9/55.5/58.6 C
# Chain of UniProt O54950 (O54950 whole entry): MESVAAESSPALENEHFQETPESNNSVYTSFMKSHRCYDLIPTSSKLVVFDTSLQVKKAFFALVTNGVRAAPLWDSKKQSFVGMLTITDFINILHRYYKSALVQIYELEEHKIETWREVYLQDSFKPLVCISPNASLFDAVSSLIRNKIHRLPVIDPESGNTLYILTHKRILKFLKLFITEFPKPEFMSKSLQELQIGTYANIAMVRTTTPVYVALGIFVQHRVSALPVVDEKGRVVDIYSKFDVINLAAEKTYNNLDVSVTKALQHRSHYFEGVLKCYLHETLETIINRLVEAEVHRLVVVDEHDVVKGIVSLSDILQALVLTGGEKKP
# [2] = molecular target: UniProt P31938; assay: as above; settings: ligand concentration: 20 uM; assay format: PISA pool 52.9/55.5/58.6 C
# Chain of UniProt P31938 (P31938 whole entry): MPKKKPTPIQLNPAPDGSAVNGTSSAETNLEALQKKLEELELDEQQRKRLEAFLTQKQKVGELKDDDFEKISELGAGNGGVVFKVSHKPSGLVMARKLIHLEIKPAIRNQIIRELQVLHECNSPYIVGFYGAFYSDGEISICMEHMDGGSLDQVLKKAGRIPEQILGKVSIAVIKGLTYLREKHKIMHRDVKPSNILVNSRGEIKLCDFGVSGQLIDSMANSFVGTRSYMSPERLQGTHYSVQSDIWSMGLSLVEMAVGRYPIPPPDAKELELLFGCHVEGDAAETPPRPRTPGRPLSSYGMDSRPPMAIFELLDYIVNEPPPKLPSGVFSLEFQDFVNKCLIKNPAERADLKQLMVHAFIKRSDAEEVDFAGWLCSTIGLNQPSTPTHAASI
# [3] = molecular target: UniProt P41241; assay: as above; settings: ligand concentration: 20 uM; assay format: PISA pool 52.9/55.5/58.6 C
# Chain of UniProt P41241 (P41241 whole entry): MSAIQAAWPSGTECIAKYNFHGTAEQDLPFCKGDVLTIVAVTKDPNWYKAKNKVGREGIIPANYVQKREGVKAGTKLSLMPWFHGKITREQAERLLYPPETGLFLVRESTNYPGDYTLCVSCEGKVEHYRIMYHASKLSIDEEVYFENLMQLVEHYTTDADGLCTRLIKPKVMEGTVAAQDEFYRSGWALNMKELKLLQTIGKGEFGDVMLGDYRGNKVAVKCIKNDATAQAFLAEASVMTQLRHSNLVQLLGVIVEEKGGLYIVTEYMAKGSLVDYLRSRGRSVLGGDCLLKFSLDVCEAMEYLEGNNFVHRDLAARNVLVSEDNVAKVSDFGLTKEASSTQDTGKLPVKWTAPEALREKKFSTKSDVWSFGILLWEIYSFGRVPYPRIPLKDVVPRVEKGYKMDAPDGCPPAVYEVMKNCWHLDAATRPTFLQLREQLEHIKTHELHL
# [4] = molecular target: UniProt Q3UHJ0; assay: as above; settings: ligand concentration: 20 uM; assay format: PISA pool 52.9/55.5/58.6 C
# Chain of UniProt Q3UHJ0 (Q3UHJ0 whole entry, looked up): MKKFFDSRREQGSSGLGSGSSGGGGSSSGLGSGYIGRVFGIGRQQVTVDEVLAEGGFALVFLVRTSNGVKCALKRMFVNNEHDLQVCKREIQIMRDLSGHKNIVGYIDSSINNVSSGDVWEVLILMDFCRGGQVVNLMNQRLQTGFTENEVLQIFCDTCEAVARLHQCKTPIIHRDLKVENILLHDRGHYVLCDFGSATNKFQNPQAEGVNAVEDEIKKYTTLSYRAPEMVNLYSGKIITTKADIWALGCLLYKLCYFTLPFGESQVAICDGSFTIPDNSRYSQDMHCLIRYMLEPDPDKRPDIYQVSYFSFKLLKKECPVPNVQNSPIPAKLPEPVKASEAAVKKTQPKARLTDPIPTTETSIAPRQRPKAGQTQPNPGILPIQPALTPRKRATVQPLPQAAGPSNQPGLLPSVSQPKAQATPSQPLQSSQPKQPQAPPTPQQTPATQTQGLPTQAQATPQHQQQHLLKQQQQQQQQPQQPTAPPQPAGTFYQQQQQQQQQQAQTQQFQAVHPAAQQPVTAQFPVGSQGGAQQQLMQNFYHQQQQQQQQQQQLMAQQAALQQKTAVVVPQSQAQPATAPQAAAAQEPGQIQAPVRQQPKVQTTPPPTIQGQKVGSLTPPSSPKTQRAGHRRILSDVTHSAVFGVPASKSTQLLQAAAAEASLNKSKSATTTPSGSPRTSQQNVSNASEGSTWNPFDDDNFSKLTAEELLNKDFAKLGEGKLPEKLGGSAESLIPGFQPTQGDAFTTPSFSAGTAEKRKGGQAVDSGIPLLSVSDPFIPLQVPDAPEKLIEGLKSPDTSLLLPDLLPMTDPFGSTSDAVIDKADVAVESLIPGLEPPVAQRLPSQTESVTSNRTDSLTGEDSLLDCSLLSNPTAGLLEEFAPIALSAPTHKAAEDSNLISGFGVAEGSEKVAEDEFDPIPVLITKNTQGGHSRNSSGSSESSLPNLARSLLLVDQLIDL
# [5] = molecular target: T1, UniProt Q5F2E8; assay: as above; settings: ligand concentration: 20 uM; assay format: PISA pool 52.9/55.5/58.6 C
# T1 sequence (whole entry): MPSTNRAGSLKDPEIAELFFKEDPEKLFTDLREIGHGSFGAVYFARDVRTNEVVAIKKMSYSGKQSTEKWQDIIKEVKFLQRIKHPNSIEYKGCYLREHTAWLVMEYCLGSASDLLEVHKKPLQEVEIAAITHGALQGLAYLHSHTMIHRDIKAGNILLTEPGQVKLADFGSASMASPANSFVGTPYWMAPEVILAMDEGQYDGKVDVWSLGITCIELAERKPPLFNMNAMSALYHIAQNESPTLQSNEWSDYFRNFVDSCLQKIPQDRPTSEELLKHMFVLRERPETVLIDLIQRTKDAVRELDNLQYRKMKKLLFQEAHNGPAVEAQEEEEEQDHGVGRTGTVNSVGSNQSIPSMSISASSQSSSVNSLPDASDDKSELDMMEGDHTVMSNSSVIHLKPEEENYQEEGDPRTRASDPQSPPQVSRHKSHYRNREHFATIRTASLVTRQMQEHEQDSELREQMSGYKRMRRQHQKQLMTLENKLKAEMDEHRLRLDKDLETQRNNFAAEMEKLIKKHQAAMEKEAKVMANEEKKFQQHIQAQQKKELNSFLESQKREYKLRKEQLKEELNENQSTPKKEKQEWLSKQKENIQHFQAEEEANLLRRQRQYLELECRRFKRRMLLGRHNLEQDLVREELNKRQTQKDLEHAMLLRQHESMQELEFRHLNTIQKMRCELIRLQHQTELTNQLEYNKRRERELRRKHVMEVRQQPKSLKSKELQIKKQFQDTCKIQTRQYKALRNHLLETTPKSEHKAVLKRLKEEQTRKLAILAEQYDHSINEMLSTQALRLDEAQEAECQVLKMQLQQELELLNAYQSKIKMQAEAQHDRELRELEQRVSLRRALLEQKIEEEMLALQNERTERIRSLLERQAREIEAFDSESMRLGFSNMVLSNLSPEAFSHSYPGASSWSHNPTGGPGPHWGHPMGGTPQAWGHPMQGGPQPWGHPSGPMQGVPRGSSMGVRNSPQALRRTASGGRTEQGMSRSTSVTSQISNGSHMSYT
# [6] = molecular target: UniProt Q63932; assay: as above; settings: ligand concentration: 20 uM; assay format: PISA pool 52.9/55.5/58.6 C
# Chain of UniProt Q63932 (Q63932 whole entry): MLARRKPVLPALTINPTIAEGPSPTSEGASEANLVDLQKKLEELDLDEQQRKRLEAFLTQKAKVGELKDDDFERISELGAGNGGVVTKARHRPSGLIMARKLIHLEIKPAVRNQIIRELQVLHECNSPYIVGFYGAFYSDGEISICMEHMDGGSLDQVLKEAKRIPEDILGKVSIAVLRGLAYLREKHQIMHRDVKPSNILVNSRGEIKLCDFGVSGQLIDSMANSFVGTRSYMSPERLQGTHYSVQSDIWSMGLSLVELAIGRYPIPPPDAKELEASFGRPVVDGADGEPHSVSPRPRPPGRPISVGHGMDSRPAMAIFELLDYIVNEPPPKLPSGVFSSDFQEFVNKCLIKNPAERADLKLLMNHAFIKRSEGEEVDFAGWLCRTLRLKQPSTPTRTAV
# [7] = molecular target: T2, UniProt Q64464; assay: as above; settings: ligand concentration: 20 uM; assay format: PISA pool 52.9/55.5/58.6 C
# T2 sequence (whole entry): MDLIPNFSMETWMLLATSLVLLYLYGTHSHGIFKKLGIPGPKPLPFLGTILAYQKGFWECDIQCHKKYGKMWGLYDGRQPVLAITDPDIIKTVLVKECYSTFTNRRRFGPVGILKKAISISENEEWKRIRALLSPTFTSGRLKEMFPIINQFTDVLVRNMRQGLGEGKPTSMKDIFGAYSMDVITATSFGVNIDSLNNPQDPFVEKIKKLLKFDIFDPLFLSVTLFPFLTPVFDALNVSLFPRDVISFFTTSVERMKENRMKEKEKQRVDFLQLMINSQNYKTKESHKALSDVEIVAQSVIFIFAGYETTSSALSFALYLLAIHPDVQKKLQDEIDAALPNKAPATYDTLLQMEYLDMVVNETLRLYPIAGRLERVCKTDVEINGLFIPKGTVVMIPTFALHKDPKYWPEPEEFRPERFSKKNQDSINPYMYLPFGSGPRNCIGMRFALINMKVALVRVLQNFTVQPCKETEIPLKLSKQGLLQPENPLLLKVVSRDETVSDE
# [8] = molecular target: T3, UniProt Q6PIU9; assay: as above; settings: ligand concentration: 20 uM; assay format: PISA pool 52.9/55.5/58.6 C
# T3 sequence (whole entry): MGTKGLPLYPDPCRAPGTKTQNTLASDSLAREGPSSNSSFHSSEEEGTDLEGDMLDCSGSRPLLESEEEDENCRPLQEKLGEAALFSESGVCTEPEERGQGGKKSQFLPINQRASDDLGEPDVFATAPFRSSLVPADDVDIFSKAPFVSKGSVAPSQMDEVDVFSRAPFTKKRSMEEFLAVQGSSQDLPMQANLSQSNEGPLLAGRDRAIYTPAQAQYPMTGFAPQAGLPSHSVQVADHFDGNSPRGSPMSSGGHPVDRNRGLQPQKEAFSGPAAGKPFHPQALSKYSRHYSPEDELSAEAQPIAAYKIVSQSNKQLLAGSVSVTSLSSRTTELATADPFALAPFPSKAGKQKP
# [9] = molecular target: UniProt Q8BRK8; assay: as above; settings: ligand concentration: 20 uM; assay format: PISA pool 52.9/55.5/58.6 C
# Chain of UniProt Q8BRK8 (Q8BRK8 whole entry): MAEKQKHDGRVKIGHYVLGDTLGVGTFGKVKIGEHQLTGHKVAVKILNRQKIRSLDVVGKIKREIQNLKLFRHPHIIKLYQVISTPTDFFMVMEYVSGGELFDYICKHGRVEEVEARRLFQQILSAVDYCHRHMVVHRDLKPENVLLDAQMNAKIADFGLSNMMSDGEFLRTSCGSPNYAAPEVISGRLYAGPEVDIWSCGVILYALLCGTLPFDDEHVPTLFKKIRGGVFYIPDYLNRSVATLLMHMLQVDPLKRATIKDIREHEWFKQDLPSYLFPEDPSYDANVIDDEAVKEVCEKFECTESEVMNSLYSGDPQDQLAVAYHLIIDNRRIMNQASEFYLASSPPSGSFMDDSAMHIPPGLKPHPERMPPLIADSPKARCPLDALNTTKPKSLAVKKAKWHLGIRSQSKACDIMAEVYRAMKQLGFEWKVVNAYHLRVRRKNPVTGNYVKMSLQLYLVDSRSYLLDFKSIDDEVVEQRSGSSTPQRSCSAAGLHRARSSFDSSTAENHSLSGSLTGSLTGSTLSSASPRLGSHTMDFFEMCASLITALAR
# [10] = molecular target: UniProt Q8BTW9; assay: as above; settings: ligand concentration: 20 uM; assay format: PISA pool 52.9/55.5/58.6 C
# Chain of UniProt Q8BTW9 (Q8BTW9 whole entry): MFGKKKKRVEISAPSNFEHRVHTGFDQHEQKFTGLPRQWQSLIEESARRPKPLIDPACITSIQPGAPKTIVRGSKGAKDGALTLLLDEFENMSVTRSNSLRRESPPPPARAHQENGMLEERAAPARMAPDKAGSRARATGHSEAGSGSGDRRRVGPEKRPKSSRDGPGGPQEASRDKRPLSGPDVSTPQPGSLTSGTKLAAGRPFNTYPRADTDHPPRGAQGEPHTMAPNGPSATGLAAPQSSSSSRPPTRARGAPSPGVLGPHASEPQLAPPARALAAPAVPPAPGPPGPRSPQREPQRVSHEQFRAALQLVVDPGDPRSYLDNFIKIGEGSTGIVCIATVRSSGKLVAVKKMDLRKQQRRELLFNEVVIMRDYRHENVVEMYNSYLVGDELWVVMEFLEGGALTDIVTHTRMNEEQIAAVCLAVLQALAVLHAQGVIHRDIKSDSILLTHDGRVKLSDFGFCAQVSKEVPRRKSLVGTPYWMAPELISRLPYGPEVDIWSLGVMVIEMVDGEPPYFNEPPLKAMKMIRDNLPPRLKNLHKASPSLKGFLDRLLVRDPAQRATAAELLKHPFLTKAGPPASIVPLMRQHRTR
# [11] = molecular target: T4, UniProt Q8BYY4; assay: as above; settings: ligand concentration: 20 uM; assay format: PISA pool 52.9/55.5/58.6 C
# T4 sequence (whole entry): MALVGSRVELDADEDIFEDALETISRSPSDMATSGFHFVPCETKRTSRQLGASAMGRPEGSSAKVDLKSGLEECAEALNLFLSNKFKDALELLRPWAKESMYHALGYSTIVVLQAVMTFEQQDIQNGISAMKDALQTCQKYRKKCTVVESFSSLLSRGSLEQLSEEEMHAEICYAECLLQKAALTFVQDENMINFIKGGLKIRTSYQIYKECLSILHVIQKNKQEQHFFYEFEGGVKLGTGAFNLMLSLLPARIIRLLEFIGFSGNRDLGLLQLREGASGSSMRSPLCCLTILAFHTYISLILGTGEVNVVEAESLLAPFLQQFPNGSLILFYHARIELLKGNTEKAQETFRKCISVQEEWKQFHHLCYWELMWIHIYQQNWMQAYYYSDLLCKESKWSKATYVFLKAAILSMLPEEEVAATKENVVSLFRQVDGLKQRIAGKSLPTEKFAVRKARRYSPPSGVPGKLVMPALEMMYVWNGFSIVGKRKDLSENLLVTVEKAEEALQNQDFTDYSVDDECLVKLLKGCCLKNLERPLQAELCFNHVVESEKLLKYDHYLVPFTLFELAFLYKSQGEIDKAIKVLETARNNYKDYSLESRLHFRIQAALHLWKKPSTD
# [12] = molecular target: UniProt Q9EQ20; assay: as above; settings: ligand concentration: 20 uM; assay format: PISA pool 52.9/55.5/58.6 C
# Chain of UniProt Q9EQ20 (Q9EQ20 whole entry): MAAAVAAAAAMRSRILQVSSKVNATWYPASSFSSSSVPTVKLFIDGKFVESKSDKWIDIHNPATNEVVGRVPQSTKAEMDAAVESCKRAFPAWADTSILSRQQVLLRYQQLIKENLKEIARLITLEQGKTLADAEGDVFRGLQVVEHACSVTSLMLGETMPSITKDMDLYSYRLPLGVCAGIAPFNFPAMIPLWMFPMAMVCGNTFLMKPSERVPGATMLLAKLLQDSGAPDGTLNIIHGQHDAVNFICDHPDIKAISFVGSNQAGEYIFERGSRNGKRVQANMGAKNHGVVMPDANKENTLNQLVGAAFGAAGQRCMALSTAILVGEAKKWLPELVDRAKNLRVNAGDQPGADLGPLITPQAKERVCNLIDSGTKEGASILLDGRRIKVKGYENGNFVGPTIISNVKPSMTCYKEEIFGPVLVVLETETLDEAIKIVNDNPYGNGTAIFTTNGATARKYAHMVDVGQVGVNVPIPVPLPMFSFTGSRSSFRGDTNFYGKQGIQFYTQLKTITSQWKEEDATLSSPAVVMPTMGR
# [13] = molecular target: T5, UniProt Q9JI10; assay: as above; settings: ligand concentration: 20 uM; assay format: PISA pool 52.9/55.5/58.6 C
# T5 sequence (whole entry): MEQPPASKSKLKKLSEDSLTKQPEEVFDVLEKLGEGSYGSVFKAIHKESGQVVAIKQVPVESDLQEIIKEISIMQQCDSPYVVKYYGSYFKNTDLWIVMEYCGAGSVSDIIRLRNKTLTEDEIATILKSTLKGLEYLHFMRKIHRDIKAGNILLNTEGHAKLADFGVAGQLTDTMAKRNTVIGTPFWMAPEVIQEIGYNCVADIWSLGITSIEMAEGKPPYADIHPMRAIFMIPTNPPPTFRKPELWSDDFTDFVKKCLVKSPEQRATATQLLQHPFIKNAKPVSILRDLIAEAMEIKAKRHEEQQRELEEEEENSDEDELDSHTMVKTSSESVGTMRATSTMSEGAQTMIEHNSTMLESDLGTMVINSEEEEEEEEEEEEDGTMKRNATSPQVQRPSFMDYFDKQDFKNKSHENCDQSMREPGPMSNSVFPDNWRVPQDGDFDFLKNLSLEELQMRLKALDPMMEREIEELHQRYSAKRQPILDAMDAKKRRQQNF
# [14] = molecular target: T6, UniProt Q9R092; assay: as above; settings: ligand concentration: 20 uM; assay format: PISA pool 52.9/55.5/58.6 C
# T6 sequence (whole entry): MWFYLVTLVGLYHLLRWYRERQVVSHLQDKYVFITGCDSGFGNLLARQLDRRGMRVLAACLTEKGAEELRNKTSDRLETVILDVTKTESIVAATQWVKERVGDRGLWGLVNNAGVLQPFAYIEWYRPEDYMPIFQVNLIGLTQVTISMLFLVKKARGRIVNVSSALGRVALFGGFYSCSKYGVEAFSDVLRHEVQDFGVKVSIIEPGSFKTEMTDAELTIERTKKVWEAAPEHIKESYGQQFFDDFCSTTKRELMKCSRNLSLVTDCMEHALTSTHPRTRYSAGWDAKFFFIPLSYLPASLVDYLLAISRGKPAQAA
# [15] = molecular target: T7, UniProt Q9R257; assay: as above; settings: ligand concentration: 20 uM; assay format: PISA pool 52.9/55.5/58.6 C
# T7 sequence (whole entry): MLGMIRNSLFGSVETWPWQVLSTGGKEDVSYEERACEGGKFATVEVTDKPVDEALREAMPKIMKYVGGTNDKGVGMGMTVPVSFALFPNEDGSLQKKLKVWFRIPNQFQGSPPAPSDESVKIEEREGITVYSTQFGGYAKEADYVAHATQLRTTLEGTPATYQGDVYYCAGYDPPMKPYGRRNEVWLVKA
# [16] = molecular target: T8, UniProt P0AEX5; assay: log2 fold change of tryptic peptide abundance, ligand vs vehicle (limited proteolysis) (log2 ratio); higher = more trypsin-susceptible (destabilized); settings: peptide sequence: EAVMDSVVR; peptide start residue: 177; ligand concentration: 5 mM; sample: E. coli desalted lysate; replicate design: treated before aliquoting
# T8 sequence (whole entry): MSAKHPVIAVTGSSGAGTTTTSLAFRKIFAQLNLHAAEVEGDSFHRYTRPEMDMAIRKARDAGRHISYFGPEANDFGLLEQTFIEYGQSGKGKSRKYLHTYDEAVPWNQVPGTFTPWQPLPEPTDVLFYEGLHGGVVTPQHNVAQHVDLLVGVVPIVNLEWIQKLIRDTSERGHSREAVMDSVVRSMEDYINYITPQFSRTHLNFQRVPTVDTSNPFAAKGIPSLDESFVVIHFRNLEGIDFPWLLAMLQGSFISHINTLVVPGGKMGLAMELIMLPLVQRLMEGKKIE
# Description: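 HT-PELSA: desalted E. coli K-12 BW25113 lysate (with 12 mM MgCl2) incubated with 5 mM ATP (pH 7) or water for 30 min at 25 C, then a 4 min trypsin pulse at 22 C. Peptides were quantified by DIA-MS (4 replicates). Value is the peptide log2 fold change (treated/control); negative = stabilized. Scale: negative = ligand-stabilized region.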
# 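Throughout, for log2 fold change of tryptic peptide abundance, ligand vs vehicle (limited proteolysis): lysate desalted by size exclusion to strip endogenous ATP, peptide intensities built from DIA-NN precursor signals, and peptides missing any value discarded before comparison.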
SMILES,log2 fold change of pooled soluble protein [1],log2 fold change of pooled soluble protein [2],log2 fold change of pooled soluble protein [3],log2 fold change of pooled soluble protein [4],log2 fold change of pooled soluble protein [5],log2 fold change of pooled soluble protein [6],log2 fold change of pooled soluble protein [7],log2 fold change of pooled soluble protein [8],log2 fold change of pooled soluble protein [9],log2 fold change of pooled soluble protein [10],log2 fold change of pooled soluble protein [11],log2 fold change of pooled soluble protein [12],log2 fold change of pooled soluble protein [13],log2 fold change of pooled soluble protein [14],log2 fold change of pooled soluble protein [15],log2 fold change [16]
CN[C@@H]1C[C@H]2O[C@@](C)([C@@H]1OC)n1c3ccccc3c3c4c(c5c6ccccc6n2c5c31)C(=O)NC4 [staurosporine],0.645,2.14,1.02,1.91,1.2,2.18,0.447,0.619,0.661,1.36,0.552,0.615,1.77,0.855,0.471,–
Nc1ncnc2c1ncn2[C@@H]1O[C@H](COP(=O)(O)OP(=O)(O)OP(=O)(O)O)[C@@H](O)[C@H]1O [adenosine 5'-triphosphate],–,–,–,–,–,–,–,–,–,–,–,–,–,–,–,0.659
